An excerpt weighted towards active compounds, which were near 8% of everything screened.
MARV entry inh – blocks Marburg virus binding to or entry into cells | 300,000 tested, 1.8% active | Potency, µM (highest dose often 37.8 µM), without a hit: top-dose activity change, negative = inhibition, hits mostly inhibitors | Marburg virus pseudotyped entry inhibition, cell reporter | AID 540276; calls by dose curve; tested in HEK293 cells; also: potency is read from the fitted curve at half-maximal effect; % is scaled to controls: 0 for no effect and ±100 for the full control effect
FMDV antiviral – foot and mouth disease virus antiviral activity. 410,000 tested, 1.2% active. AID 1159524. Potency, µM (top dose mostly 57.9 µM), without a hit: top-dose activity change, negative = inhibition, hits mostly inhibitors. FMDV antiviral cell-based qHTS; calls by dose curve; tested in HEK293T cells; also: read-out not given here; potency is read from the fitted curve at half-maximal effect; % is scaled to controls: 0 for no effect and ±100 for the full control effect; nearly all actives have a fitted effect of over 45% in size
SARS PLP yeast – SARS-CoV PLP inhibition in yeast; 330,000 tested, 0.19% active; AID 485353; Potency, µM (doses to about 32.9 µM), for inactives: at the top dose activity, positive = growth rescue, most hits filed as activators; S. cerevisiae expressing SARS-CoV PLpro, growth rescue; calls by dose curve; also: potency is read from the fitted curve at half-maximal effect; 0% is about no effect; nearly all actives have a fitted effect of over 55% in size
HCMV antiviral – blocks human cytomegalovirus replication | HFF cells, HCMV-luciferase reporter, 72 h; stronger effect = lower value | 410,000 tested, 4.5% active | activity change, negative = inhibition, % at 57.5 µM; in the data active = activity change below about -60%; inconclusive = no clear call, values can overlap the other calls; inactive = above about -39%; also: % is scaled to controls: 0 for no effect and ±100 for the full control effect
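Two compound doses tested in HFFs infected with HCMV-luciferase, MOI 1 PFU/cell, 72 h at 37C. Lysate luminescence read with OneGlo; data normalized against buffer-only and 10uM Salinomycin inhibitor controls.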
LASV entry inh – blocks Lassa virus binding to or entry into cells | Potency, µM (titrated, usually from 37.9 µM), for the others: at the top dose activity change, negative = inhibition, usual class: inhibitors | Lassa virus pseudotype entry inhibition, cell reporter | 300,000 tested, 1.2% active | AID 540256; calls by dose curve; tested in HEK293 cells; also: potency is read from the fitted curve at half-maximal effect; % is scaled to controls: 0 for no effect and ±100 for the full control effect; nearly all actives have a fitted effect of over 50% in size
HCV inh – HCV inhibition. Huh7.5.1 HCVcc-Cre infection, luciferase reporter, 44 h. Potency, µM (top dose mostly 41.8 µM), for the others: at the top dose activity change, negative = inhibition, actives largely listed as inhibitors. 340,000 tested, 3.4% active; active = well fitted inhibition curve with a large enough effect; inconclusive = small, poorly fitted or top-dose-only effect, or another doubt; inactive = no such curve, though single readings can be large or run the other way; also: potency is read from the fitted curve at half-maximal effect; % is scaled to controls: 0 for no effect and ±100 for the full control effect
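Infectious HCVcc-Cre (~0.5 moi) was added to cells just after compound, with cells seeded 4 h earlier at 1,000 per well. Luciferase activity after 44 h culture reported infection; substrate was incubated 15 min at room temperature before reading.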
The depositor's hits bear a star; [ ] = remark or other dose.

What do the screens show for `COc1ccccc1CNS(=O)(=O)c1ccc2c(c1)CC(C)N2C(=O)C1CCC1` (stereo not drawn)?
FMDV antiviral: inconclusive; SARS PLP yeast: -4%; HCMV antiviral: -61*; LASV entry inh: -24%[46.1 µM]; HCV inh: inconclusive

How did Cc1cccc(C)c1OCC(=O)OC/C(O)=C(\C#N)c1nc2ccccc2[nH]1 do in these assays?
MARV entry inh: 4%; FMDV antiviral: -8%; SARS PLP yeast: -2%; HCMV antiviral: inconclusive; LASV entry inh: 4%; HCV inh: 25%

How did COc1ccc(Br)cc1/C=N/Nc1ccccn1 do in these assays?
FMDV antiviral: -12%; SARS PLP yeast: 2%; HCMV antiviral: 60; HCV inh: 11µM*

What do the screens show for `O=C(C1CCOCC1)N1CC(=O)N2[C@H](CO)[C@H](c3ccc(-c4ccccc4F)cc3)[C@@H]2C1`?
HCMV antiviral: 9

What do the screens show for `CCCCN(CCCC)CC(O)Cn1cc(/C=C/C(=O)c2ccccc2)c2ccccc21` (stereo not drawn)?
MARV entry inh: inconclusive; FMDV antiviral: -15%; HCMV antiviral: -106*; LASV entry inh: inconclusive

Results for CCN(Cc1cc(=O)n2ccsc2n1)Cc1nc2cc(OC)c(OC)cc2c(=O)[nH]1 ?
FMDV antiviral: -2%; SARS PLP yeast: 0%; HCMV antiviral: -5; HCV inh: -3%

Results for O=C(Nc1nc(-c2ccccc2)cs1)Nc1ccc(F)cc1F ?
MARV entry inh: -27%; FMDV antiviral: -8%; SARS PLP yeast: -13%; HCMV antiviral: -75*; LASV entry inh: inconclusive; HCV inh: inconclusive

How did O=c1ccnc(Nc2ccc([N+](=O)[O-])cc2)[nH]1 do in these assays?
MARV entry inh: inconclusive; FMDV antiviral: -7%; HCMV antiviral: -71*; LASV entry inh: -13%[46.1 µM]; HCV inh: -20%

Results for CCOc1cccc(NCc2cc3c(C(C)(C)C)nn(-c4ccccc4)c3[nH]c2=O)c1 ?
MARV entry inh: inconclusive; SARS PLP yeast: -6%; HCMV antiviral: 6; LASV entry inh: 3%; HCV inh: 13µM*

Results for COc1ccccc1C(=O)OCCc1ccccc1 ?
MARV entry inh: inconclusive; FMDV antiviral: 0%; HCMV antiviral: -100*; LASV entry inh: -29%[46.1 µM]; HCV inh: -7%

How did CCOC(=O)[C@H]1[C@H]2COc3ccc(Br)cc3[C@@H]2N2C(=O)c3c(C)cc(C)cc3NC(=O)[C@@]12C do in these assays?
FMDV antiviral: inconclusive; SARS PLP yeast: -3%; HCMV antiviral: 2; HCV inh: inconclusive

How did O=C(C[C@H]1C(=O)N(Cc2ccccc2)C[C@@H]1Cc1ccccc1)Nc1ccccc1 do in these assays?
FMDV antiviral: 2%; SARS PLP yeast: -2%; HCMV antiviral: -16; LASV entry inh: 16µM*; HCV inh: -20%

Results for COC(=O)N1C(C)=Cc2ccccc2C1CC(C)=O (stereo not drawn) ?
MARV entry inh: -9%[14.2 µM]

How did Cc1cccc(OCC(=O)NCc2ccc3c(c2)CCN3C(=O)c2ccc(Cl)cc2)c1 do in these assays?
FMDV antiviral: 0%; HCMV antiviral: 23; LASV entry inh: -12%[46.1 µM]

What do the screens show for `CCCSc1nnc2c(n1)OC(CC)N(C(C)=O)c1ccccc1-2` (stereo not drawn)?
MARV entry inh: 1%[46.1 µM]; FMDV antiviral: -18%; HCMV antiviral: 9; LASV entry inh: 5%[46.1 µM]

Results for CCc1ccc(CNC(=O)c2cnc3sc(N4CCOCC4)nn3c2=O)cc1 ?
FMDV antiviral: 0%; HCMV antiviral: 5; LASV entry inh: inconclusive

How did N=c1nc2n(cc1F)C1OC(CO)C(O)C1O2 (stereo not drawn) do in these assays?
MARV entry inh: -24%; FMDV antiviral: -18%; HCMV antiviral: -99*; LASV entry inh: -21%[46.1 µM]; HCV inh: inconclusive

How did Cn1c(=O)n(Cc2ccccc2)c(=O)c2c1nc1n2CCCN1C1CCCCC1 do in these assays?
MARV entry inh: inconclusive; FMDV antiviral: inconclusive; HCMV antiviral: -38; LASV entry inh: 1%; HCV inh: 5%

What do the screens show for `COc1ccc(CN2CCN(Cc3nc4ccccc4s3)CC2CCO)c(C)c1C` (stereo not drawn)?
FMDV antiviral: inconclusive; SARS PLP yeast: 5%; HCMV antiviral: -17; HCV inh: 6.3µM*

How did C/C(=C\C(=O)c1ccccc1)Nc1ccc2c(c1)OCO2 do in these assays?
MARV entry inh: -2%; FMDV antiviral: -10%; SARS PLP yeast: 5%; HCMV antiviral: 37; LASV entry inh: 1%; HCV inh: 3.2µM*

How did Cn1nnnc1Sc1ncnc2scc(-c3ccc(F)cc3)c12 do in these assays?
MARV entry inh: 8.2µM*; FMDV antiviral: 16µM*; SARS PLP yeast: -1%; HCMV antiviral: -76*; LASV entry inh: 4.1µM*; HCV inh: inconclusive

What do the screens show for `COc1ccc2ccccc2c1CN1CCN(Cc2ccccc2)CC1`?
MARV entry inh: inconclusive; SARS PLP yeast: -7%; HCMV antiviral: -75*; LASV entry inh: inconclusive; HCV inh: -12%

Results for COc1cc(OC)cc(-c2nc3ccccc3c(=O)n2OC(=O)c2ccc(C)c(C)c2)c1 ?
MARV entry inh: 11µM*; FMDV antiviral: inconclusive; SARS PLP yeast: 26%; HCMV antiviral: 22; LASV entry inh: inconclusive; HCV inh: -4%

What do the screens show for `CCN(CC)S(=O)(=O)c1ccc(N/N=C(\C)c2ccc(OC)cc2O)nc1`?
FMDV antiviral: -21%; SARS PLP yeast: 10%; HCMV antiviral: -62*; HCV inh: inconclusive

How did CC(C(=O)Nc1ccc(F)cc1Cl)N(C)CCOc1ccccc1 (stereo not drawn) do in these assays?
MARV entry inh: inconclusive; FMDV antiviral: -22%; SARS PLP yeast: -2%; HCMV antiviral: -61*; LASV entry inh: inconclusive; HCV inh: -21%

How did Cn1c(CCN2CCN(c3ccccn3)CC2)nc2cc(NC(=O)COc3ccccc3)ccc21 do in these assays?
FMDV antiviral: inconclusive; SARS PLP yeast: 0%; HCMV antiviral: inconclusive; HCV inh: 4µM*

How did O=C(Nc1ccccc1)Nc1nc(-c2ccccc2)cs1 do in these assays?
FMDV antiviral: -3%; SARS PLP yeast: -1%; HCMV antiviral: inconclusive; HCV inh: -17%
